The values below come from the supplement of paper PMC11172423.

Structures are written as SMILES. Unmarked numbers belong to inactive results.

In assay [1] the test system is Falciformispora senegalensis CBS197.79. Description: growth relative to untreated control; higher = less inhibition, active = 20 or less. Summed up:
(§1)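 In 96-well plates, suspended hyphal fragments of M. mycetomatis MM55 or F. senegalensis CBS197.79 were exposed to compound at 100 or 25 µM for 7 days at 37 °C. The suspension medium was colourless RPMI 1640 with L-glutamine and MOPS, adjusted to 68–72% transmission at 660 nm. Viability was measured with MTS (2 h, 490 nm) or resazurin (600 nm). Growth means metabolic activity compared with the untreated growth control after blank correction of both with medium plus dye.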

Assay [2] has as its system Madurella mycetomatis MM55. Described as above. In a few lines: as §1

With `CCSC1CCCCC1NCCn1c(=O)oc2cccnc21` (configuration not stated), the growth in assay [1] (25 µM) is 91.3%; in assay [1] (100 µM), 90.9%; in assay [2] (25 µM) it was 37.9%; in assay [2] (100 µM) it was 93.1%.

Take `CCOC(=O)c1c(CSc2ccccc2)n(C)c2cc(Br)c(O)c(CN(C)C)c12`: the growth in assay [1] (25 µM) is 103%; in assay [1] (100 µM), 97.8%; in assay [2] (25 µM) it was 98.5%; in assay [2] (100 µM) it was 75.4%.

`CNc1ccc2cc(NC(=O)c3ccc(C(F)(F)F)c(Cl)c3)ccc2n1`: the growth in assay [1] (25 µM) is 69.4%; in assay [1] (100 µM), 104%; in assay [2] (25 µM), 6.89% (active); in assay [2] (100 µM), 77.4%.

With `O=C(c1ccc(Nc2nccc(-c3ccc(C(F)(F)F)c(Cl)c3)n2)cc1)N1CC(O)C1`, the growth in assay [1] (25 µM) was 97.7%; in assay [1] (100 µM), 106%; in assay [2] (25 µM), 103%; in assay [2] (100 µM), 131%.

For `CC(C)CC(NC(=O)N1CCOCC1)C(=O)NC(/C=C/S(=O)(=O)c1ccccc1)CCc1ccccc1` (configuration not stated), the growth in assay [1] (25 µM) is 90.8%; in assay [1] (100 µM), 93.9%; in assay [2] (25 µM), 86.4%; in assay [2] (100 µM), 96.5%.

As for `CC(C)(C)c1nc(-c2cccc(NS(=O)(=O)c3c(F)cccc3F)c2F)c(-c2ccnc(N)n2)s1`, the growth in assay [1] (25 µM) was 101%; in assay [1] (100 µM), 104%; in assay [2] (25 µM) it was 103%; in assay [2] (100 µM) it was 82.4%.

In the case of `C[C@H](NC(=O)c1cc2ccc(Cl)cc2n1C)c1ccccc1`, the growth was 93.6% in assay [1] (25 µM), 81.7% in assay [1] (100 µM), 99.6% in assay [2] (25 µM) and 81.1% in assay [2] (100 µM).

Turning to `CCN(CC)Cc1cc(Nc2ccnc3cc(Cl)ccc23)ccc1O`, the growth is 89.8% in assay [1] (25 µM), 88.3% in assay [1] (100 µM), 81.3% in assay [2] (25 µM) and 43.4% in assay [2] (100 µM).
